The full ranking holds about 1,200 compounds; the median of “% viability” is about 1, and the lowest 2% start at about 0.27. What follows is part of a selection rich in the lowest values, with near analogues and random picks from the rest. The numbers are fractions of the control, whatever unit the source prints.
These compounds were tested on S. rosetta (SrEpac culture). Conditions: flow cytometry, 24 h, high-nutrient medium; 10 µM.

Row | Structure (SMILES) | % viability
1 | CCCc1cc(-c2cncc(OCC(N)Cc3c[nH]c4ccccc34)c2)cc2c(C)n[nH]c12 (stereo not shown) [KMS_217] | 0

From publication PMC11984502, “A stress-responsive p38 signaling axis in choanoflagellates” (RSC Chemical Biology, 2025)
